The values below come from publication PMC7862700, “An all-to-all approach to the identification of sequence-specific readers for epigenetic DNA modifications on cytosine”.

Common to all, as to test: DAPPL (digital affinity profiling via proximity ligation, sequencing); 10 mM Tris-HCl pH 7.5, 50 mM NaCl, 1 mM DTT, 4% glycerol, room temperature, 30 min; GST-TFs on glutathione beads, 16-mer random dsDNA library, 0.1% formaldehyde crosslink after washing; high values mean tight binding
Assay [1] has as its target T1, FEV (Homo sapiens, UniProt Q99581 1-238).
T1 sequence: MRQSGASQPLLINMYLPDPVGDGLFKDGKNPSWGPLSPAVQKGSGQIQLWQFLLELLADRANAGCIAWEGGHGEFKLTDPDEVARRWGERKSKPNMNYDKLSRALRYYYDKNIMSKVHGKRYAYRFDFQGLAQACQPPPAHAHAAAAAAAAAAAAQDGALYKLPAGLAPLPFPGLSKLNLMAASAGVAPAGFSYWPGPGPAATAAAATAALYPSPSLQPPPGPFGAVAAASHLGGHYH
Particulars: protein: recombinant; tags: N-terminal GST; dsDNA, one strand shown. Summed up:
(§1)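 Binding signal is given per hexamer as its read frequency for a factor divided by its frequency in the tag-only sample. GST-fused human transcription factors were expressed in yeast, captured on glutathione beads, barcoded with DNA and pooled with that sample, then incubated with 200 nmole of a 16-mer random double-stranded DNA library in Tris/NaCl/DTT/glycerol buffer for 30 min at room temperature. The pools were then washed, crosslinked, proximity-ligated, amplified by PCR and sequenced on an Illumina NextSeq500.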

In assay [2] the target is ETV5 (Homo sapiens, UniProt P41161 1-510). Particulars: protein: recombinant; tags: N-terminal GST; dsDNA, one strand shown. Summed up: as §1
The target of assay [3] is HSF1 (Homo sapiens, UniProt Q00613 1-529). Particulars: protein: recombinant; tags: N-terminal GST; chain copies: 3; dsDNA, one strand shown. A digest of the protocol:
as §1

Assay [4] has as its target T2, SPIC (Homo sapiens, UniProt Q8N5J4 1-248).
T2 sequence: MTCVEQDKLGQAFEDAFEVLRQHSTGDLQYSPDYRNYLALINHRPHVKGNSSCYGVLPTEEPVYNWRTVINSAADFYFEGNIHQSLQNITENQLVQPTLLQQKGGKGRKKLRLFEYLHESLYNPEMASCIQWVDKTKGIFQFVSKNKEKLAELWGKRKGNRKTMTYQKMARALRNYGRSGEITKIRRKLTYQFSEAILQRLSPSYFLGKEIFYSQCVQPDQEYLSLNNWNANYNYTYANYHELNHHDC
Particulars: protein: recombinant; tags: N-terminal GST; dsDNA, one strand shown. Summed up: as §1

In assay [5] the target is ELF4 (Homo sapiens, UniProt Q99607 1-663). Particulars: protein: recombinant; tags: N-terminal GST; dsDNA, one strand shown. Summed up:
as §1

In assay [6] the target is T3, ELK4 (Homo sapiens, UniProt P28324-2 1-405).
T3 sequence: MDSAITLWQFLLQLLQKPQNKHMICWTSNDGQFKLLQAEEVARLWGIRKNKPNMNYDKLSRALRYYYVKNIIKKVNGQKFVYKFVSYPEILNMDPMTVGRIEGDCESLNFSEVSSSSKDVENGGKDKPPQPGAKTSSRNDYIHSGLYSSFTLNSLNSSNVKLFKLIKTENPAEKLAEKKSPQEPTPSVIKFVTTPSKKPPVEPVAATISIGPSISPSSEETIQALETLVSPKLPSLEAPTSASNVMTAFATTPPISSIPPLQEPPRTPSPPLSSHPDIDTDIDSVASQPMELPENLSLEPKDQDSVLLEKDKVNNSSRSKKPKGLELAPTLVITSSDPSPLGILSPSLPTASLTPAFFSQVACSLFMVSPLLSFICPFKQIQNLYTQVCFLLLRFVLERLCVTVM
Particulars: protein: recombinant; tags: N-terminal GST; dsDNA, one strand shown. A digest of the protocol: as §1

The target of assay [7] is T4, ETV2 (Homo sapiens, UniProt O00321 1-342).
T4 sequence: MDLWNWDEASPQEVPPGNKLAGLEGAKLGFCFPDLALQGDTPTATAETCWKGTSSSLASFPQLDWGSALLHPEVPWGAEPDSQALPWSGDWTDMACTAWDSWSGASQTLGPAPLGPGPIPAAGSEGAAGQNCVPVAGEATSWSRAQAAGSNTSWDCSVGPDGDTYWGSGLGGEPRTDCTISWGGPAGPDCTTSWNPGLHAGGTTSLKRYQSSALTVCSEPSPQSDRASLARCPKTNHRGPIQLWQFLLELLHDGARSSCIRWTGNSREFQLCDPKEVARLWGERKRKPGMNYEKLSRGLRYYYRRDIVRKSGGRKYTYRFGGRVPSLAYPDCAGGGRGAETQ
Particulars: protein: recombinant; tags: N-terminal GST; dsDNA, one strand shown. A digest of the protocol:
as §1

The target in assay [8] is T5, ELF3 (Homo sapiens, UniProt P78545 1-371).
T5 sequence: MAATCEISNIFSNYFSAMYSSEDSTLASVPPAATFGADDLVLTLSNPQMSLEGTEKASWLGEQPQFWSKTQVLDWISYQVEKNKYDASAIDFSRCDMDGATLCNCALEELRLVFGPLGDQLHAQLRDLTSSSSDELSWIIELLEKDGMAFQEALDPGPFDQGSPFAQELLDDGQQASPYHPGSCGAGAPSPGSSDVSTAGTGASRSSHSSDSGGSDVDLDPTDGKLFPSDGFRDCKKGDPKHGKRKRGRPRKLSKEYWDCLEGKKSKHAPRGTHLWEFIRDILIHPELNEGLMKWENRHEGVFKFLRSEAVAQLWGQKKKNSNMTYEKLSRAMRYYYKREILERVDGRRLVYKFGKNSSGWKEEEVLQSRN
Particulars: protein: recombinant; tags: N-terminal GST; dsDNA, one strand shown. A digest of the protocol: as §1

The target in assay [9] is CRX (Homo sapiens, UniProt O43186 1-299). Particulars: protein: recombinant; tags: N-terminal GST; dsDNA, one strand shown. Summed up:
as §1

For assay [10], the target named is ETV1 (Homo sapiens, UniProt P50549 1-477). Particulars: protein: recombinant; tags: N-terminal GST; dsDNA, one strand shown. Summed up:
as §1

Assay [11] has as its target T6, ERF (Homo sapiens, UniProt P50548 1-548).
T6 sequence: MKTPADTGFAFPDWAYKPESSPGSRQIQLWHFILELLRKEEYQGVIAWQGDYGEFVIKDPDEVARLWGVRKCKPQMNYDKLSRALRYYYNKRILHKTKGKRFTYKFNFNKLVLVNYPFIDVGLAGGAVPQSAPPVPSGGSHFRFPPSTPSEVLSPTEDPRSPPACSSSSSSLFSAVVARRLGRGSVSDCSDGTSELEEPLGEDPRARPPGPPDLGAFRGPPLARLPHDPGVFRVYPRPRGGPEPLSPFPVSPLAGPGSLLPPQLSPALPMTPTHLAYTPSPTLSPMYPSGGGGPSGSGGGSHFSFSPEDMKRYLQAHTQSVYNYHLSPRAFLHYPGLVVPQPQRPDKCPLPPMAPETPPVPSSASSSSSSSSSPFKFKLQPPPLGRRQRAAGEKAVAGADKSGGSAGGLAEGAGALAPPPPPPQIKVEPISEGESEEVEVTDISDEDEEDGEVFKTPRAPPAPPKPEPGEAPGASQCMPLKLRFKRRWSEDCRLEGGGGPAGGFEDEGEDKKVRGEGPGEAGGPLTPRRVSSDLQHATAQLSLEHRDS
Particulars: protein: recombinant; tags: N-terminal GST; dsDNA, one strand shown. Summed up:
as §1

For assay [12], the target named is T7, ETV3L (Homo sapiens, UniProt Q6ZN32 1-361).
T7 sequence: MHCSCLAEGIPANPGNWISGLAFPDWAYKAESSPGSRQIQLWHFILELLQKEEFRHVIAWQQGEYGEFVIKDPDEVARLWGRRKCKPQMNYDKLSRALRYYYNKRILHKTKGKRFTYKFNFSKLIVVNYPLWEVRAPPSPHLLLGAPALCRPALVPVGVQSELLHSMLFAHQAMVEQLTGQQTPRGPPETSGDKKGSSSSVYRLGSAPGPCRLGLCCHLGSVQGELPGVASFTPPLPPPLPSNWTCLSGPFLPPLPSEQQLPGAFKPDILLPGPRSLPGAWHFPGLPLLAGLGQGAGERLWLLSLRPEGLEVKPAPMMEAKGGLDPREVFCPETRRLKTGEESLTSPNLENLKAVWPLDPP
Particulars: protein: recombinant; tags: N-terminal GST; dsDNA, one strand shown. A digest of the protocol: as §1

Assay [13] has as its target T8, ETS2 (Homo sapiens, UniProt P15036 1-469).
T8 sequence: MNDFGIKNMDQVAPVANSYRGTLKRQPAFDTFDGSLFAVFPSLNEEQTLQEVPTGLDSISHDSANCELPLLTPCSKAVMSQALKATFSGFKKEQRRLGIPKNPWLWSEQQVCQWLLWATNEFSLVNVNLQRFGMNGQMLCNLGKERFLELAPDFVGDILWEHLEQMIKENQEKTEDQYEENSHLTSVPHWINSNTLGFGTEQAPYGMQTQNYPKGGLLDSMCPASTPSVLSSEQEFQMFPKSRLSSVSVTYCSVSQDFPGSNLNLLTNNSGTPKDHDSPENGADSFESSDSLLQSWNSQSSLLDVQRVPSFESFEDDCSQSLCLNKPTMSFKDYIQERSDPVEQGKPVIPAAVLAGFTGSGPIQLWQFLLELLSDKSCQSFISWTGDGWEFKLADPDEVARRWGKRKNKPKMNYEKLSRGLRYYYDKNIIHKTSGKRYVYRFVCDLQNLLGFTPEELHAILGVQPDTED
Particulars: protein: recombinant; tags: N-terminal GST; dsDNA, one strand shown. A digest of the protocol:
as §1

Assay [14] has as its target T9, SPDEF (Homo sapiens, UniProt O95238 1-335).
T9 sequence: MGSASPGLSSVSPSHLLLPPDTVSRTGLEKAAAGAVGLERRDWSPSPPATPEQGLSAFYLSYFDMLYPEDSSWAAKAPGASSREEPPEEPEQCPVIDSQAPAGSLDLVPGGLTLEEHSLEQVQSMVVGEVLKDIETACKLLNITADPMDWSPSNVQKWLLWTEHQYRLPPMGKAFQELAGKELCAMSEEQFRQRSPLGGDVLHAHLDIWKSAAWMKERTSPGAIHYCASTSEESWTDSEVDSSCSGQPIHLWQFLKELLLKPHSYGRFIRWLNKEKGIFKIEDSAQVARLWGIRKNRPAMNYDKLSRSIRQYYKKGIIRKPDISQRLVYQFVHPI
Particulars: protein: recombinant; tags: N-terminal GST; dsDNA, one strand shown. A digest of the protocol: as §1

For assay [15], the target named is T10, ETV7 (Homo sapiens, UniProt Q9Y603 1-341).
T10 sequence: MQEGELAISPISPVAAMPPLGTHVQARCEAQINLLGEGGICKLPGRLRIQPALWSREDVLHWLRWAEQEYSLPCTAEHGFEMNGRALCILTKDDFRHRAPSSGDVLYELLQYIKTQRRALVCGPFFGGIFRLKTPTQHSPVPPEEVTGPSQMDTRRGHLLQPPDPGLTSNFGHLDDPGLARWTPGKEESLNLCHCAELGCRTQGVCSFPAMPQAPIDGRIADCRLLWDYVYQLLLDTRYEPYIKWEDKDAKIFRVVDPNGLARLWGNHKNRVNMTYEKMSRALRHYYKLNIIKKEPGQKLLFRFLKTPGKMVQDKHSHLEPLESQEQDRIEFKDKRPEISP
Particulars: protein: recombinant; tags: N-terminal GST; dsDNA, one strand shown. A digest of the protocol:
as §1

Assay [16] deals with T11, ELF5 (Homo sapiens, UniProt Q9UKW6-2 1-255).
T11 sequence: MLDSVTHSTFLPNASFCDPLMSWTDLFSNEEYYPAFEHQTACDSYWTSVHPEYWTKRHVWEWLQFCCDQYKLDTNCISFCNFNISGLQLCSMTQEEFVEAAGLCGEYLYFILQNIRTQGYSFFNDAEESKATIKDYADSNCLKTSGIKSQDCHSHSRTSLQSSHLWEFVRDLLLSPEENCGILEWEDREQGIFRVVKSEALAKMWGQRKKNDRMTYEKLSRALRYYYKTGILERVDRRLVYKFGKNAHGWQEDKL
Particulars: protein: recombinant; tags: N-terminal GST; dsDNA, one strand shown. A digest of the protocol:
as §1

The target of assay [17] is T12, ETV3 (Homo sapiens, UniProt P41162-2 1-143).
T12 sequence: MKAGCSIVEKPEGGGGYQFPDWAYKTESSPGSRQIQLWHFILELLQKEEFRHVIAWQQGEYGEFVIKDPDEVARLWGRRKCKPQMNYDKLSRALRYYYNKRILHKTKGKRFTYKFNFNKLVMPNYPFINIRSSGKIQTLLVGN
Particulars: protein: recombinant; tags: N-terminal GST; dsDNA, one strand shown. A digest of the protocol: as §1

Assay [18] deals with ETV6 (Homo sapiens, UniProt P41212 1-452). Particulars: protein: recombinant; tags: N-terminal GST; dsDNA, one strand shown. A digest of the protocol: as §1
ETV6, sequence (P41212 whole entry): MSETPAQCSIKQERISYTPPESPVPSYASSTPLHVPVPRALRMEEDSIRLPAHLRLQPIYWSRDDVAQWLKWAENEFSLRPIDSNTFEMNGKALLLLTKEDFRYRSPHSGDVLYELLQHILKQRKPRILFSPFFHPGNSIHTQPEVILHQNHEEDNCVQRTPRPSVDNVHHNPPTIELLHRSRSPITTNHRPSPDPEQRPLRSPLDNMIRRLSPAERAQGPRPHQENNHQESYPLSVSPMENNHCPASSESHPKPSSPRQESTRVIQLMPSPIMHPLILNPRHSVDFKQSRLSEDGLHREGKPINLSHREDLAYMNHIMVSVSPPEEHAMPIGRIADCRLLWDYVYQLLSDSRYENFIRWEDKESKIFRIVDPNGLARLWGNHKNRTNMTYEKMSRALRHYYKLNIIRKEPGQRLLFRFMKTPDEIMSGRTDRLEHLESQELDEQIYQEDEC

HSF1, sequence (Q00613 whole entry): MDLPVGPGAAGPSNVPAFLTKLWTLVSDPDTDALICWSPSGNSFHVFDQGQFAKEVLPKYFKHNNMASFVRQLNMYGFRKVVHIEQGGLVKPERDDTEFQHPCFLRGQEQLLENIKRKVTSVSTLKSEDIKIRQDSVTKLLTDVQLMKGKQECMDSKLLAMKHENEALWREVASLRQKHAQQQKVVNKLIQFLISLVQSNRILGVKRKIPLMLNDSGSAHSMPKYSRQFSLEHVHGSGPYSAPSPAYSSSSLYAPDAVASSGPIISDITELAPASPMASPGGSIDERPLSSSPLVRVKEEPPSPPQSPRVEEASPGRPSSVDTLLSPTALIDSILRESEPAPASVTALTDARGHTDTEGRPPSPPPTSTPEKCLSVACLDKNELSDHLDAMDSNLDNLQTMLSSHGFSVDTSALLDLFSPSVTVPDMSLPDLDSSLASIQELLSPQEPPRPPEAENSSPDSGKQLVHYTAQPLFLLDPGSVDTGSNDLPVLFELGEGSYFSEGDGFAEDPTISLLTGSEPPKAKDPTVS
ELF4, sequence (Q99607 whole entry): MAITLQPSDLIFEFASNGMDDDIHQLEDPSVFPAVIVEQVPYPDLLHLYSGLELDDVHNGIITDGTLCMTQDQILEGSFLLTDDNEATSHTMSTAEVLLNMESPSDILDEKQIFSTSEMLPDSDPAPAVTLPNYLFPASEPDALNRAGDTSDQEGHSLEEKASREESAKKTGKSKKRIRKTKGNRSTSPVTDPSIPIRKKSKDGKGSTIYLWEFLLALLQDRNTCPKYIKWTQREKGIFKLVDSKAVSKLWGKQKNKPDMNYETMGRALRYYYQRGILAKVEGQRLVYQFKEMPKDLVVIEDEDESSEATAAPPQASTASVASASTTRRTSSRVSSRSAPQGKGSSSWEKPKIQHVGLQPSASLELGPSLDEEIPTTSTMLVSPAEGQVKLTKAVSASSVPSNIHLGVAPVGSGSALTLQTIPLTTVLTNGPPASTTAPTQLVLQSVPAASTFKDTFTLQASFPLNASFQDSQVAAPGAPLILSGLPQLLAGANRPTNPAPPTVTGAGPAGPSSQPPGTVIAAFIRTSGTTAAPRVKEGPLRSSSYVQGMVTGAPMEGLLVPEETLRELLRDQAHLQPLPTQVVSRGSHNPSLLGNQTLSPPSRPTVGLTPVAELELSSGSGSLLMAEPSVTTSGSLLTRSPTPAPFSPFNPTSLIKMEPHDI
ETV5, sequence (P41161 whole entry): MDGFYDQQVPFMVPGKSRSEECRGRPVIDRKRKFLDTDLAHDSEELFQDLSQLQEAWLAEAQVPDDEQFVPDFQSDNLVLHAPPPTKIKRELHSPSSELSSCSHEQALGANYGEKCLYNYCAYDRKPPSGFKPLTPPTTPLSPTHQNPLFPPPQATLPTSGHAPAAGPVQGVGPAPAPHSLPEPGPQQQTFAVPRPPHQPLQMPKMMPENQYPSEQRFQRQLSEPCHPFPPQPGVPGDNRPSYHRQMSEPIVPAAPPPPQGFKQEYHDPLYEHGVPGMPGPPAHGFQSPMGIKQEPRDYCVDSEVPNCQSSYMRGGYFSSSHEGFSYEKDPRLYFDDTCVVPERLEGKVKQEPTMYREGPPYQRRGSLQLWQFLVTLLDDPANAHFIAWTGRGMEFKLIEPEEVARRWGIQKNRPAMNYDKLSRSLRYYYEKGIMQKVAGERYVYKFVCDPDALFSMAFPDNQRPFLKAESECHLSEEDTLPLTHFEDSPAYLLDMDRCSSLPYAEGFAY
CRX, sequence (O43186 whole entry): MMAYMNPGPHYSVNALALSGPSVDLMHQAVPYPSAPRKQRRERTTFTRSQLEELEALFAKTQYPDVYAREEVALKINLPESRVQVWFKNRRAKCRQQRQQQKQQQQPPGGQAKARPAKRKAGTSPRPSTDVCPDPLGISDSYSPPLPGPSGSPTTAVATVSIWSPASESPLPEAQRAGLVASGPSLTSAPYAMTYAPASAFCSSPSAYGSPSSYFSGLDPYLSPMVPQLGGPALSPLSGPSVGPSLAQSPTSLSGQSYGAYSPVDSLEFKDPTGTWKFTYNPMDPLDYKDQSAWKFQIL
ETV1, sequence (P50549 whole entry): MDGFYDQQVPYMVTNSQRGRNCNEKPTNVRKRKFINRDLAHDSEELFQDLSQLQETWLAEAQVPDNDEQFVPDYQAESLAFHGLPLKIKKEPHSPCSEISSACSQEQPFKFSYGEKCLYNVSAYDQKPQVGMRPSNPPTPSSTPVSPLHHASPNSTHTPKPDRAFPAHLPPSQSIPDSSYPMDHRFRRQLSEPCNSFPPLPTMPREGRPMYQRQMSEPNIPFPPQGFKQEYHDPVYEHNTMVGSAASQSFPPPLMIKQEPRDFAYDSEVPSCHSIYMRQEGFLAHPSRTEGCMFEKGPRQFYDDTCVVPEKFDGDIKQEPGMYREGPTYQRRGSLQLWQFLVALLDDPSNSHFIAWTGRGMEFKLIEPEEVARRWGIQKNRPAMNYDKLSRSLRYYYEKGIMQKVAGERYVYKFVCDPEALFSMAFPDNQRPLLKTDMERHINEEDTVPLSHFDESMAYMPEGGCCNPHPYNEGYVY

For ATTTTA, the binding signal was 1.25 fold enrichment (6-mer frequency, TF over GST control) in assay [1]; 1.23 fold enrichment (6-mer frequency, TF over GST control) in [2]; 1.45 fold enrichment (6-mer frequency, TF over GST control) in assay [3]; 1.36 fold enrichment (6-mer frequency, TF over GST control) in [4]; 1.32 fold enrichment (6-mer frequency, TF over GST control) in [5]; 1.37 fold enrichment (6-mer frequency, TF over GST control) in assay [6]. The binding signal in [7] is 1.29 fold enrichment (6-mer frequency, TF over GST control); in [8], 1.23 fold enrichment (6-mer frequency, TF over GST control); in assay [9], 1.83 fold enrichment (6-mer frequency, TF over GST control); in assay [10], 1.25 fold enrichment (6-mer frequency, TF over GST control); in [11] it was 1.27 fold enrichment (6-mer frequency, TF over GST control); in assay [12], 1.43 fold enrichment (6-mer frequency, TF over GST control). The binding signal was 1.33 fold enrichment (6-mer frequency, TF over GST control) in assay [13]; 1.23 fold enrichment (6-mer frequency, TF over GST control) in assay [14]; 1.37 fold enrichment (6-mer frequency, TF over GST control) in assay [15]; 1.2 fold enrichment (6-mer frequency, TF over GST control) in [16]; 1.26 fold enrichment (6-mer frequency, TF over GST control) in [17]; 1.26 fold enrichment (6-mer frequency, TF over GST control) in assay [18].
